28 compounds from PubChem BioAssay (EPA / NIEHS) can be followed below.

Results filed as inconclusive are left out. Calls of active or inactive are those of the source. Rule for the calls, unless noted: active = hit-call score of the fitted dose curve at least 0.9, where 1 is the maximum; inactive = score below 0.9.

Assay [1] is described as follows: ACEA_ER_80hr: ACEA Biosciences xCELLigence Real-Time Cell Analysis on Estrogen Receptor Agonism for Proliferation (AID 2282667; active = hit-call score of the fitted dose curve at least 0.9, where 1 is the maximum). The conditions noted are these: T47D proliferation, impedance (xCELLigence), 80 h. Put shortly: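 Impedance readout (RT-CES) of T47D proliferation at 80 h post-dose; gain of signal vs DMSO baseline. Compounds: 8 conc, 1:4 serial, top 100 uM final, ≤0.5% DMSO; biological duplicate.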

The nature of assay [2]: ATG_CRE_CIS: Attagene CIS-FACTORIAL HepG2 Assay for human cAMP Responsive Element (CRE) binding protein 3 (AID 2282926). The conditions noted are these: HepG2 CRE cis-reporter, Attagene multiplexed mRNA; actives raise or lower the signal. Put shortly: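 Readout: fluorescently labelled reporter transcripts resolved by capillary electrophoresis after RT-PCR, taken 24 h post-dosing in transfected HepG2. Endogenous transcription factor activity drives each cis-element reporter; gain or loss of signal fitted relative to DMSO control.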

Assay [3] addresses CCAAT/enhancer-binding protein beta (Homo sapiens) (UniProt P17676). As to the kind of experiment: ATG_C_EBP_CIS: Attagene CIS-FACTORIAL HepG2 Assay for human CCAAT/Enhancer Binding Protein (C/EBP) beta (AID 2282927). The conditions noted are these: HepG2 Attagene cis-factorial transcription factor reporter; actives raise or lower the signal. In a few lines:
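Endogenous C/EBPb-driven reporter transcripts measured in transfected human HepG2 cells at 24 h via RT-PCR and capillary electrophoresis of labelled fragments. Activity fitted in both directions relative to DMSO baseline.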

Assay [4] in a line: ATG_CMV_CIS: Attagene CIS-FACTORIAL HepG2 Assay for human CMV (Internal Marker) (AID 2282928).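 Note: endpoint acts as a background internal control marker rather than a target.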 The conditions noted are these: HepG2 CMV promoter reporter, transcription factor profiling; actives raise or lower the signal. Put shortly: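 Fluorescence intensity of RT-PCR-derived reporter fragments, resolved by capillary electrophoresis, gives the signal. HepG2 liver cells bearing transfected cis-element reporters were treated 24 h; activity in either direction was fit relative to DMSO-treated controls.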

The nature of assay [5]: ATG_DR4_LXR_CIS: Attagene CIS-FACTORIAL HepG2 Assay for human Liver X Receptor (LXR), DR4 submotif (AID 2282929). The conditions noted are these: HepG2 Attagene DR4 cis-reporter, mRNA transcription; actives raise or lower the signal. In a few lines:
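HepG2, transient MRTU transfection, cis-element (DR4) promoter; 24 h compound exposure; total RNA → oligo(dT) RT → PCR → 6-FAM primer extension → HpaI cut → CE. Gain/loss vs DMSO, bidirectional fit.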

Assay [6] can be described thus: ATG_AP_1_CIS: Attagene CIS-FACTORIAL HepG2 Assay for human Activator Protein 1 (AP-1) (AID 2282931). The conditions noted are these: HepG2 Attagene cis-factorial AP-1 reporter mRNA; actives raise or lower the signal. In a few lines:
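Transient MRTU transfection of HepG2 → 24 h chemical treatment → RNA isolation, RT-PCR, 6-FAM labelling, HpaI digest → capillary electrophoresis. Fit: bidirectional, DMSO negative control.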

Assay [7] can be described thus: ATG_AP_2_CIS: Attagene CIS-FACTORIAL HepG2 Assay for human Activator Protein 2 (AP-2) (AID 2282932). The conditions noted are these: HepG2 AP-2 cis-reporter, Attagene transcription factor profiling; actives raise or lower the signal. In a few lines: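 Transiently transfected HepG2 cells are exposed to chemical for 24 h. Reporter transcripts are then measured as fluorescence following RT-PCR and capillary separation, and gain- or loss-of-signal is fitted relative to DMSO.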

Assay [8] can be described thus: ATG_BRE_CIS: Attagene CIS-FACTORIAL HepG2 Assay for human Bone Morphogenetic Protein (BMP) Response Element (BRE) (AID 2282933). The conditions noted are these: HepG2 BMP response element reporter, Attagene transcription factor profiling; actives raise or lower the signal. Put shortly:
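After a 24 h chemical treatment, transiently transfected HepG2 cells were lysed for RNA; reporter transcripts were quantified by fluorescent RT-PCR and capillary electrophoresis, normalised to DMSO.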

Assay [9] deals with Aryl hydrocarbon receptor (Homo sapiens) (UniProt P35869). Description: ATG_Ahr_CIS: Attagene CIS-FACTORIAL HepG2 Assay for human Aryl Hydrocarbon Receptor (Ahr) (AID 2282930). The conditions noted are these: HepG2 AhR cis-factorial reporter transcription; actives raise or lower the signal. Put shortly:
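Reporter mRNA levels, quantified by RT-PCR and fluorescent capillary electrophoresis, reflect endogenous AhR transcriptional activity in HepG2 cells carrying transfected cis-promoter reporter constructs. Readout at 24 h post-dose; gain or loss fitted against DMSO baseline.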

Assay [10] has as its target Retinoic acid receptor alpha (Homo sapiens) (UniProt P10276). As to the kind of experiment: ATG_DR5_RAR_CIS: Attagene CIS-FACTORIAL HepG2 Assay for human Retinoic Acid Receptor Alpha (RARE), DR5 submotif (AID 2282934).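 For AC50: reporter responds to endogenous RAR alpha beta and gamma in HepG2 not RARA alone.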 The conditions noted are these: HepG2 Attagene cis-factorial RARE DR5 reporter, mRNA; actives raise or lower the signal. In a few lines: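 Reporter transcripts from a DR5-regulated unit, measured via RT-PCR plus capillary electrophoresis, reflect endogenous RAR activity in transiently transfected human HepG2 liver cells. Exposure lasted 24 h; gain or loss of signal scored against DMSO.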

Chain of Aryl hydrocarbon receptor (Homo sapiens) (P35869 whole entry, looked up): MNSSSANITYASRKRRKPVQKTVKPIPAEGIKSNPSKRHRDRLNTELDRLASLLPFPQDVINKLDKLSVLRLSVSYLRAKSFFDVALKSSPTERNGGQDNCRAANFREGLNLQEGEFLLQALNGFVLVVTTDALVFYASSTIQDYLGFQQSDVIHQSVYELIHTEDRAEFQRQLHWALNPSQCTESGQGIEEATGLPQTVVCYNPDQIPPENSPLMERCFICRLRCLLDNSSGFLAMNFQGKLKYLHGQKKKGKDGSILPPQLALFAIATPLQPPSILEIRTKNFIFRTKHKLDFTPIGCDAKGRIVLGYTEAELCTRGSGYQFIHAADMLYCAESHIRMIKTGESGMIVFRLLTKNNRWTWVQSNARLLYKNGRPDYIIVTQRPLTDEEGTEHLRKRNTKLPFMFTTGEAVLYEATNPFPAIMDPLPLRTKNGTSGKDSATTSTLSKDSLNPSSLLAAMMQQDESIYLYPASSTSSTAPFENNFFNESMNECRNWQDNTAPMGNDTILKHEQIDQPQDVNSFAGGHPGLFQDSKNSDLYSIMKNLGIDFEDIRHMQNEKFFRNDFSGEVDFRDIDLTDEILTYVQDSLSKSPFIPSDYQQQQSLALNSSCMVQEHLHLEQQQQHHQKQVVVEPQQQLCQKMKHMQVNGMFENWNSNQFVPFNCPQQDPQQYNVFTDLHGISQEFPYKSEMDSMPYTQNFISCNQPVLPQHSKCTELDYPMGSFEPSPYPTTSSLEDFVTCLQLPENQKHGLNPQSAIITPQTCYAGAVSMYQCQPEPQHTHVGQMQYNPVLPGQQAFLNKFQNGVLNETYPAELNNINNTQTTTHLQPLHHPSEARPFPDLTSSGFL
Chain of Retinoic acid receptor alpha (Homo sapiens) (P10276 whole entry, looked up): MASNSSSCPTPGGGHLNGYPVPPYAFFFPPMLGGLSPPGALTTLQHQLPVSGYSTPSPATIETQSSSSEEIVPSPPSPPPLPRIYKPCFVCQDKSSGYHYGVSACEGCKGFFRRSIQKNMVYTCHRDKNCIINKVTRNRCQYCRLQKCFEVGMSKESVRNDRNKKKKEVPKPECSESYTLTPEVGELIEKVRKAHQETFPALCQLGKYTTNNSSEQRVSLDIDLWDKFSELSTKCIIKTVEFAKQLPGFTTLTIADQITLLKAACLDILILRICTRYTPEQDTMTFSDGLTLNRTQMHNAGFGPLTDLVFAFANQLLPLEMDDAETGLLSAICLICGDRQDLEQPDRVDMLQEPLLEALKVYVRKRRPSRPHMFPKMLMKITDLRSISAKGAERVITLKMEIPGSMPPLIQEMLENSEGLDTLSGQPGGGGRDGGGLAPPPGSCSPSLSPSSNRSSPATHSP
Chain of CCAAT/enhancer-binding protein beta (Homo sapiens) (P17676 whole entry, looked up, the tested form may be a part): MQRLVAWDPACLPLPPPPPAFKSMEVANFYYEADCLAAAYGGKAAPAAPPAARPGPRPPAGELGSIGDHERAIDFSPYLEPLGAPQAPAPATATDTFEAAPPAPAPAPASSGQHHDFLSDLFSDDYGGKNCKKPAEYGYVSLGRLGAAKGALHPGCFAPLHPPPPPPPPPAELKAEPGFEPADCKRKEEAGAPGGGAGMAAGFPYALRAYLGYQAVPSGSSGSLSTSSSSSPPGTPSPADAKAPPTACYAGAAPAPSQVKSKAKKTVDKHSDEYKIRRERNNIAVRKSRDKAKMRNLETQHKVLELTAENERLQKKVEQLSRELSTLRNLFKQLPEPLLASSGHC

On to `CC12CCC(CC1)C(C)(C)O2`, for which the compound was called inactive in [1], in assay [2], in assay [3], in [4], in assay [5] and in [6]. For the same compound, the result in [7] and in assay [8] was inactive.
As to `CCOC(=O)[C@H](O)[C@@H](O)C(=O)OCC`, the result in [1], in [2], in [3], in [4], in [9] and in [6] was inactive. For the same compound, the call in assay [7], in assay [8] and in [10] was inactive.
`CCC(C)N` (stereo not drawn): the result in assay [1], in assay [2], in [3], in assay [4], in assay [9] and in [6] was inactive. The call in assay [7], in [8] and in assay [10] was inactive.
Take `CCCCCCCCCCCCc1ccc(O)cc1`: in assay [1], the AC50 is 0.35 µM (active). The call in [2], in assay [3], in [4], in [9], in assay [6] and in assay [7] was inactive. For the same compound, the compound was classed as inactive in [8] and in [10].
With `CCOC(=O)C1=NOC(c2ccccc2)(c2ccccc2)C1`, the compound was classed as inactive in [1], in assay [2], in [3], in [4], in assay [9] and in assay [6]. The outcome in [7], in assay [8] and in assay [10] was inactive.
Regarding `CCCC=C(C=O)CC`, the call in [1], in assay [2], in assay [3], in assay [4], in [6] and in [7] was inactive. For the same compound, the call in assay [8] and in [10] was inactive. Moreover, the AC50 in assay [9] was 100 µM (active).
As for `C=CCCCCCCCCC=O`, the call in [1], in assay [2], in assay [3], in assay [4], in assay [9] and in assay [6] was inactive. Besides, the compound was classed as inactive in [7] and in assay [8].
As to `COc1cc(O)c(C(=O)c2ccccc2)cc1S(=O)(=O)O`, the compound was called inactive in assay [1], in [2], in assay [3], in [4], in assay [5] and in assay [6]. Moreover, the call in assay [7], in assay [8] and in assay [10] was inactive.
On to `CCCCCCCOC(=O)c1ccc(O)cc1`, for which the figures for the concentration at half-maximal activity (AC50) in assay [1], in assay [5] and in [10] were 0.496 µM (active), 24.3 µM (active) and 53.1 µM (active), respectively. For the same compound, the compound was called inactive in [2], in [3], in assay [4], in assay [6], in assay [7] and in assay [8].
Consider `Cc1ccc2c(c1)CCCN2`, for which the compound was classed as inactive in assay [1], in assay [2], in assay [3], in assay [4], in assay [5] and in [6]. Besides, the result in assay [7], in [8] and in assay [10] was inactive.
`CCCCC(C=O)CC` (stereo not drawn): the compound was classed as inactive in assay [1], in assay [2], in assay [3], in assay [4], in assay [9] and in assay [6]. Besides, the result in [7] and in [8] was inactive.
For `CC(=O)OCC=C(C)C`, the compound was called inactive in [1], in assay [2], in assay [3], in assay [4], in assay [6] and in assay [7]. Also, the result in assay [8] and in [10] was inactive.
With `CCCC/C=C/C=C\C=O`, the compound was called inactive in [1], in assay [2], in assay [9], in assay [7] and in assay [8]. The AC50 in assay [4] was 159 µM (active); in assay [5], 135 µM (active); in [6], 149 µM (active).
As for `C[Si]1(C)O[Si](C)(C)O[Si](C)(C)O[Si](C)(C)O[Si](C)(C)O1`, the compound was classed as inactive in [1], in assay [2], in [3], in [4], in assay [9] and in assay [6]. For the same compound, the call in assay [7], in [8] and in [10] was inactive.
Turning to `COc1nccnc1CC(C)C`, the compound was called inactive in assay [1], in [2], in assay [3], in assay [4], in [9] and in assay [7]. For the same compound, the call in assay [8] and in assay [10] was inactive.
As for `C=CCCCCCCCCOC(C)=O`, the call in assay [1], in assay [2], in assay [3], in assay [4], in [9] and in assay [6] was inactive. The outcome in assay [7], in assay [8] and in assay [10] was inactive.
For the compound `CC(=O)OC1CCCCC1`, the call in assay [1], in assay [2], in [3], in assay [4], in assay [9] and in assay [6] was inactive. The outcome in [7], in [8] and in [10] was inactive.
Turning to `C=CCOC(=O)c1ccc(C(=O)OCC=C)c(C(=O)OCC=C)c1`, the compound was classed as inactive in assay [1], in [2], in assay [4], in assay [5], in assay [9] and in assay [6]. Besides, the outcome in [7], in assay [8] and in assay [10] was inactive.
Regarding `CC(C=O)c1ccccc1` (stereo not drawn), the compound was called inactive in assay [1], in assay [2], in assay [3], in assay [4], in [9] and in [6]. Also, the compound was classed as inactive in assay [7], in [8] and in assay [10].
Take `C=C1C[C@H]2[C@@H]3C=C(C)C4=CC(=O)CC[C@]4(C)[C@H]3CC[C@]2(C)[C@@]1(OC(C)=O)C(C)=O`: the values for the AC50 in assay [1] and in [6] were 0.00363 µM (active) and 63 µM (active), respectively. The result in assay [2], in [3], in assay [4], in [9], in [7] and in [8] was inactive. Moreover, the compound was called inactive in assay [10].
Consider `CCCSSCCC`, for which the call in [1], in assay [2], in assay [3], in assay [4], in [5] and in assay [6] was inactive. The compound was called inactive in assay [7], in [8] and in assay [10].
`c1ccc2sc(SSN3CCOCC3)nc2c1`: the compound was classed as inactive in assay [1], in [3] and in assay [8]. The AC50 was 146 µM (active) in assay [2]; 64 µM (active) in [4]; 43.2 µM (active) in [6]; 64.8 µM (active) in [7]; 170 µM (active) in [10].
Turning to `CC(=O)OC(C)c1ccccc1` (stereo not drawn), the compound was called inactive in assay [1], in assay [2], in assay [3], in assay [4], in assay [5] and in assay [6]. Further, the compound was called inactive in assay [7], in [8] and in [10].
Take `CCC(C)C(=O)OC` (stereo not drawn): the AC50 in [1] was 0.0271 µM (active). In addition, the outcome in [2], in assay [3], in assay [4], in assay [9], in assay [6] and in assay [7] was inactive. Besides, the compound was called inactive in [8] and in [10].
In the case of `Nc1ccnc(=O)[nH]1`, the call in assay [1], in assay [2], in assay [3], in [4], in [9] and in [6] was inactive. Besides, the outcome in [7], in assay [8] and in [10] was inactive.
Regarding `O=S(=O)(O)c1ccc(Nc2nc(Nc3ccc(C=Cc4ccc(Nc5nc(Nc6ccc(S(=O)(=O)O)cc6)nc(N(CCO)CCO)n5)cc4S(=O)(=O)O)c(S(=O)(=O)O)c3)nc(N(CCO)CCO)n2)cc1`, the compound was classed as inactive in assay [1], in assay [2], in [3], in assay [4], in [5] and in [6]. Besides, the compound was called inactive in assay [7], in [8] and in [10].
In the case of `C=C(C)[C@@H]1CC=C(C)CC1`, the compound was classed as inactive in assay [1], in [2], in [3], in assay [4], in [9] and in assay [6]. The result in assay [7] and in assay [8] was inactive.
As to `CCCCCCCCCCCCC`, the compound was classed as inactive in [1], in assay [2], in [3], in [4], in assay [9] and in assay [6]. Besides, the outcome in assay [7] and in [8] was inactive.
